According to PubChem BioAssay (EPA / NIEHS):
Several values for one entry are separate records, joined by “and”; a condition that tells them apart may be missing. Equal values may be shown once. Results filed as inconclusive are left out. Activity calls are given as the source filed them. How the source made its calls: active means hit-call score of the fitted dose curve at least 0.9, where 1 is the maximum; inconclusive means response in the unintended direction; inactive means score below 0.9.

Assay: CCTE_Shafer_MEA_dev_bursting_electrodes_number: CCTE's Neural Network Formation Assay for Number of Bursting Electrodes, Shafer Lab (AID 2284043)
Procedure: CCTE_Shafer_MEA_dev assay is conducted using Axion Biosystems 48 well microelectrode array (MEA) plates and Maestro recording system. Each well of the MEA plate contains a grid of 16 microelectrodes embedded in the culture surface. Electrically active cells, such as neurons, can be cultured over the electrodes, and electrical activity in these cells can be recorded extracellularly. The spontaneous firing of neurons is captured from each electrode on a microsecond timescale providing both temporally and spatially precise data. […] The CCTE_Shafer_MEA_dev assay uses primary cultures of rat cortical neurons. Recordings are made on days post-plating 5, 7, 9 and 12. As these cultures mature over time, neural networks develop functional activity and form cohesive networks in which electrical activity can be highly coordinated. CCTE_Shafer_MEA_dev_bursting_electrodes_number is 1 of 19 assay components of the CCTE_Shafer_MEA_dev assay. It measures the number of electrodes in a well with a burst rate of at least 1 burst (temporally-clustered group of action potential firing) every 2 minutes during a recording in a microelectrode array (MEA) using Axion Biosystems Maestro 768 channel amplifier with the AxIS adaptive spike detector. To collapse across multiple recordings made on days post-plating 5, 7, 9 and 12, the trapezoidal area-under-the-curve of the component is calculated.Data from the assay component CCTE_Shafer_MEA_dev_bursting_electrodes_number was analyzed into 1 assay endpoint. This assay endpoint, CCTE_Shafer_MEA_dev_bursting_electrodes_number, was analyzed in the negative analysis fitting direction relative to DMSO as the negative control and baseline of activity. Using a type of functional reporter, gain or loss-of-signal activity can be used to understand electrical activity.
On the day prior to culture, each well was coated thoroughly with 150 uL of 0.05% polyethyleneimine (PEI, Sigma Cat P3143) in 50 mM HEPES (Sigma Cat H7523) at a pH of 8. The plate was incubated at 37C for one hour. PEI was rinsed out with 500 uL of sterile water three times. Plates were stored at 4C until the day of culture. This culture was plated at a seeding density of 1.5 x 10^5 cells/well on a 48-well MEA plate, prepared as described above. Cells were administered via a 25 uL media/laminin ([…]; Sigma Cat L2020-1MG) drop directly onto the microelectrode array, as adding the cells with the laminin results in better attachment than pre-coating with laminin. After 2 hours, an additional 475 uL of cortical media was added and the cells returned to the incubator. Exposure starts at day 0 of plating and is continued over twelve days of network development until the experiment is terminated. Cells are fed with fresh medium on DIV 5 and 9, following the recordings on those days. The entire volume of media in the well is exchanged and any vehicle or compound treatment is renewed. Complete details are found in OP-NHEERL/ISTD/SBB/TJS/2015-03-r0 (available on request, email shafer.tim@epa.gov). Measurement of the electrical activity is non-invasive, and recordings can be made from the same plate over multiple different days of the culture. In cortical neurons, this allows for the measurement of extracellular action potentials over the period during which networks form in the MEA plate.

| SMILES | outcome | AC50 |
| --- | --- | --- |
| O=C(Cl)C(F)(F)C(F)(F)C(F)(F)C(=O)Cl | inactive | – |
| C[C@]12C=CC(=O)C=C1CC[C@H]1[C@@H]3C[C@@H](O)[C@](O)(C(=O)CO)[C@@]3(C)C[C@H](O)[C@@]12F | inactive | – |
| NCC(F)(F)C(F)(F)C(F)(F)C(F)(F)F | inactive | – |
| Cn1cc[nH]c1=S | inactive | – |
| CCN(CC)C(=S)SSC(=S)N(CC)CC | – | 108 nM (active) and 46.3 nM (active) |
| CCOc1ccc2[nH]cc(C(=O)NCc3ccccc3)c(=O)c2n1 | – | 804 nM (active) |
| NC(=O)N1c2ccccc2C=Cc2ccccc21 | inactive | – |
| FC(F)(F)C(F)(F)C(F)(F)C(F)(F)C(F)(F)C(F)(F)I | inactive | – |
| CCCC(CCC)C(=O)O | inactive | – |
| COc1cc2c(c(OC)c1OC)-c1ccc(OC)c(=O)cc1[C@@H](NC(C)=O)CC2 | – | 27 nM (active) |
| c1ccc2cc3ccccc3cc2c1 | inactive | – |
| NNC(=O)c1ccncc1 | – | 595 nM (active) |
| Nc1ccn([C@@H]2O[C@H](CO)[C@@H](O)[C@@H]2O)c(=O)n1 | – | 195 nM (active) and 215 nM (active) |
| FC(F)(F)COC(OCC(F)(F)F)OCC(F)(F)F | inactive | – |
| OC(O)(C(F)C(O)(O)C(F)(F)F)C(F)(F)F | inactive | – |
| c1ccc2c(c1)-c1cccc3c1c-2cc1ccccc13 | – | 5070 nM (active) |
